According to PubChem BioAssay AID602143 (Vanderbilt Specialized Chemistry Center, 2011):
A number with no mark means an inactive call. The source made the active and inactive calls. No stated cut-off is given here; in the data, active means remaining activity below about 50%; inactive means the rest.

target: Phospholipase D2 (Homo sapiens) (UniProt O14939); experiment: PLD2 inhibitors in cells, cell-based, HEK293, single concentration (AID 602143); conditions: HEK293 cellular PLD2 activity, percent of control; active compounds read low;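 further: tested at 200 nM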
Sequence (O14939 whole entry, looked up): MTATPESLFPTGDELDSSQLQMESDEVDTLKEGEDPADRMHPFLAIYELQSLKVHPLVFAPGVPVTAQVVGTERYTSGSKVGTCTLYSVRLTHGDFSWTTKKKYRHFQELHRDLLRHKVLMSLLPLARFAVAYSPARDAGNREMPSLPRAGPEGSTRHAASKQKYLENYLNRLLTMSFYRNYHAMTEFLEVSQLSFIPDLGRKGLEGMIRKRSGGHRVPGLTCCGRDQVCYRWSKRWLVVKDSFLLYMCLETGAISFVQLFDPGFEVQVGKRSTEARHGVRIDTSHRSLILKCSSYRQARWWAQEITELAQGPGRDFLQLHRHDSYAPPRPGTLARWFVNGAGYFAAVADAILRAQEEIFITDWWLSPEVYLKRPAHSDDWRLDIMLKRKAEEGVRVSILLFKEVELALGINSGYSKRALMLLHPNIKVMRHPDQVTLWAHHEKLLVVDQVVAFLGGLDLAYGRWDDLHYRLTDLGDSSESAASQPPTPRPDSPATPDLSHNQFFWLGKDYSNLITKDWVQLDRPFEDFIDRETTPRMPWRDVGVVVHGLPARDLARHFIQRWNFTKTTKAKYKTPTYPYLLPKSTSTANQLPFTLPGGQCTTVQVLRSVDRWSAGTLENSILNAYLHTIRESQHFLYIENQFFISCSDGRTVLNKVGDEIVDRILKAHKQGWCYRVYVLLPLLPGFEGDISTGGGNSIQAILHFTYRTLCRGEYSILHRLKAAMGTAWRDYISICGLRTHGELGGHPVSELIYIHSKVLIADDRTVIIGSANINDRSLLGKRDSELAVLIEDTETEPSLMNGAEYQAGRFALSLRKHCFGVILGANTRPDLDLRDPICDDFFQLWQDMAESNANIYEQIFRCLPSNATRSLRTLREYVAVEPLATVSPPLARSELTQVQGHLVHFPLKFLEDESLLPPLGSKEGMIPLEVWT
Sequence (O14939 whole entry, looked up): as above

Compound | remaining activity
O=C(NCCN1CCC2(CC1)CNc1ccccc12)c1cnc2ccccc2c1 | 90%
Cn1c(C(=O)NCCN2CCN(c3ccncc3)CC2)cc2ccccc21 | 109%
O=C(NCCN1CCN(c2ncccn2)CC1)c1ccc(Cl)cc1 | 106%
O=C(NCCN1CCN(c2ccccn2)CC1)c1ccc(C(F)(F)F)cc1 | 117%
Cn1c(=O)n(C2CCN(CCNC(=O)c3ccc(F)cc3)CC2)c2ccccc21 | 69.8%
C[C@@H](CN1CCC(n2c(=O)[nH]c3cc(F)ccc32)CC1)NC(=O)c1ccc(F)c(F)c1 | 85.2%
C[C@@H](CN1CCC2(CC1)CN(S(C)(=O)=O)c1ccccc12)NC(=O)[C@H]1C[C@@H]1c1ccccc1 | 109%
C[C@@H](CN1CCC(c2nc3ccc(F)cc3[nH]2)CC1)NC(=O)[C@H]1CC1c1ccccc1 (some centres undefined) | 92.5%
C[C@@H](CN1CCC2(CCc3ccccc32)CC1)NC(=O)c1cnc2ccccc2c1 | 108%
C[C@@H](CN1CCC(n2c(=O)[nH]c3ccccc32)CC1)NC(=O)c1cc2ccccc2s1 | 38.6% (active)
O=C(NCCN1CCN(c2ccncc2)CC1)c1ccc(Cl)cc1 | 116%
O=C(NCCN1CCC(n2c(=O)[nH]c3ccccc32)CC1)c1cccc2cccnc12 | 74.2%
C[C@@H](CN1CCC2(CC1)CN(S(C)(=O)=O)c1ccccc12)NC(=O)c1cnc2ccccc2c1 | 136%
O=C(NCCN1CCC(n2c(=O)[nH]c3ccccc32)CC1)c1cccc(F)n1 | 74.5%
C[C@@H](CN1CCC(n2c(=O)[nH]c3ccccc32)CC1)NC(=O)C1C[C@H]1c1ccccc1 (some centres undefined) | 105%
O=C1c2ccccc2C(=O)N1CCCN1CCC(c2nc3ccccc3[nH]2)CC1 | 82.5%
C[C@@H](CN1CCC2(CCc3ccccc32)CC1)NC(=O)c1ccc2ccccc2c1 | 104%
Cc1ccc(C(=O)NCCN2CCN(c3ccccn3)CC2)cc1 | 107%
O=C(NCCN1CCC2(C=Cc3ccccc32)CC1)c1cnc2ccccc2c1 | 92.4%
C[C@@H](CN1CCC(n2c(=O)[nH]c3ccccc32)CC1)NC(=O)c1cc2ccccc2[nH]1 | 0.434% (active)

Compound | remaining activity
O=C(NCCN1CCC(n2nnc3ccccc32)CC1)c1cnc2ccccc2c1 | 77.7%
C[C@@H](CN1CCC(n2c(=O)[nH]c3ccccc32)CC1)NC(=O)c1cccnc1 | 97.3%
Cc1cccc(NC(=S)NCCN2CCC(n3c(=O)[nH]c4ccccc43)CC2)c1 | 113%
CS(=O)(=O)N1CC2(CCN(CCNC(=O)c3cnc4ccccc4c3)CC2)c2ccccc21 | 83.7%
C[C@@H](CN1CCC(n2c(=O)[nH]c3cc(-c4ccsc4)ccc32)CC1)NC(=O)[C@H]1C[C@@H]1c1ccccc1 | 81.2%
O=C(NCCN1CC=C(n2c(=O)[nH]c3ccccc32)CC1)C1CC1c1ccccc1 (centres undefined) | 28.2% (active)
O=C(NCCN1CCC(n2c(=O)[nH]c3ccccc32)CC1)c1ccc(-c2ccccc2)o1 | 68.6%
Cc1ccc(C(=O)NCCN2CCN(c3ncccn3)CC2)cc1 | 85.6%
Cc1ccc(S(=O)(=O)NCCN2CCC(n3c(=O)[nH]c4ccccc43)CC2)cc1 | 77.3%
C[C@H](N)CN1CCC(c2nc3ccccc3n2C)CC1 (tested in a mixture with another compound) | 81.2%
O=C(CCN1CCC(n2c(=O)[nH]c3ccccc32)CC1)NCc1ccc(Cl)cc1 | 85.2%
C[C@H](CN1CCC(n2nnc3ccccc32)CC1)NC(=O)c1cnc2ccccc2c1 | 68.5%
O=C(NCCN1CCC2(CCc3ccccc32)CC1)c1ccc2ccccc2c1 | 124%
O=C(NCCN1CCC(n2c(=O)[nH]c3cc(I)ccc32)CC1)C1CC1c1ccccc1 (centres undefined) | 57.2%
O=C1c2ccccc2C(=O)N1CCCN1CCC(n2c(=O)[nH]c3ccccc32)CC1 | 97.3%
O=C1c2ccccc2C(=O)N1CCCNc1ccc2ccccc2c1 | 91.8%
C[C@@H](CN1CCC(n2c(=O)[nH]c3cc(-c4cccnc4)ccc32)CC1)NC(=O)[C@H]1C[C@@H]1c1ccccc1 | 72.1%
C[C@@H](CN1CCC(n2nnc3cc(C(F)(F)F)ccc32)CC1)NC(=O)c1cnc2ccccc2c1 | 86.9%
O=c1[nH]c2ccccc2n1C1CCN(CCNC(=S)Nc2ccccn2)CC1 | 72.7%
